According to PubChem BioAssay:
Unmarked numbers belong to inactive results. No rule for the calls is given here.

These compounds were tested against L-lactate dehydrogenase (Plasmodium falciparum (isolate CDC / Honduras)) (UniProt Q27743) (assay: PfLDH activity inhibition – cell lysate, 3D7 strain, counter-screen for P. falciparum growth inhibition project (AID 2304;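 also: 0% = vehicle and 100% = reference inhibitor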)). Settings: P. falciparum 3D7 crude extract, LDH APAD/NBT absorbance; at 2 µM; active compounds read high.
L-lactate dehydrogenase (Plasmodium falciparum (isolate CDC / Honduras)), sequence (Q27743 whole entry, looked up): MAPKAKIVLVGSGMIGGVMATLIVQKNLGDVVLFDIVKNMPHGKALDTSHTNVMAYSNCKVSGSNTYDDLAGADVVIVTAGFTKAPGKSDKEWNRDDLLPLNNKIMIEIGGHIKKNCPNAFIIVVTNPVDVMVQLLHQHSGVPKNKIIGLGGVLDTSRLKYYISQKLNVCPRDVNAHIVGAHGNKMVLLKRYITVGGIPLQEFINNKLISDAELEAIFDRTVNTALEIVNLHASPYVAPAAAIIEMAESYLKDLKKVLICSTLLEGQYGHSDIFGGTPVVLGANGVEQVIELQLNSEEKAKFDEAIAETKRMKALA

Row | SMILES | inhibition
1 | O=C(NCCCCCN1CCC(c2c[nH]c3ccccc23)CC1)Nc1ccc(Cl)c(Cl)c1 | 6%
2 | O=C(NCCCN1CCC(Cc2ccccc2)CC1)c1cc2c(Cl)nc3ccccc3c2s1 | -3%
3 | Cc1ccc(NC(=O)c2ccc3ncccc3c2)cc1OC1CCN(Cc2ccco2)C1 (stereo not given) | 2%
4 | COc1ccc(CCN2CCC(NCc3cccc(N(C)C)c3)CC2)cc1 | 2%
5 | O=C(c1cc(-c2ccco2)[nH]n1)N1CCN(S(=O)(=O)c2ccc(Cl)cc2)CC1 | 2%
6 | O=[N+]([O-])c1cccc(CNCC2CCN(CCc3ccccc3)CC2)c1 | -6%
7 | C[C@H](Cc1ccc(OCCCCCCCOc2ccc(C[C@@H](C)NC[C@H](O)c3cccc(Cl)c3)cc2)cc1)NC[C@H](O)c1cccc(Cl)c1 | -6%
8 | COc1cccc(CN2CCCN(Cc3cccc(NC(=O)c4ccc(Cl)c(Cl)c4)c3)CC2)c1 | 0%
9 | Cc1nc(N)nc(N)c1OCCCOc1ccccc1Br | -3%
10 | CC(=O)Nc1cccc(C(=O)Nc2cccc(-c3ccc(-c4nc5ccc(C(F)(F)F)cc5[nH]4)s3)c2)c1 | -3%
11 | CS(=O)(=O)CCNCc1ccc(-c2ccc3c(Nc4ccc(Cl)cc4F)ccnc3c2)o1 | -3%
12 | O=C(Nc1ccc(C(F)(F)F)cc1)c1ccc(S(=O)(=O)NC2CCN(CC3CCCCC3)C2)cc1 (stereo not given) | 5%
13 | CCOc1c(Br)cc(Br)cc1CNCCCCNc1nc2ccccc2[nH]1 | -4%
14 | CCc1ccc2nc(-c3ccc(F)cc3)nc(SCC(=O)Nc3sc(C)c(C)c3C#N)c2c1 | 1%
15 | CCOc1ncccc1CN1CCC(N2CCc3cc(NC(=O)c4ccco4)ccc32)C1 (stereo not given) | 1%
16 | Cc1cc(NCCc2ccc(O)cc2)nc(NCC(c2ccccc2)c2ccccc2)n1 | 1%
17 | CN1CCN(c2ccc(Nc3nc(N)c4ccn(C5CCC5)c4n3)cc2)CC1 | 2%
18 | CCN1C(=O)C(CC(=O)Nc2cccc(Cl)c2)N(Cc2ccc(OC)c(OC)c2)C1=S (stereo not given) | -8%
19 | Cc1cc(N2CCCC2)nc(Nc2ccc(NC(=O)Cc3ccccc3)cc2)n1 | -4%
20 | Cc1ccc(C(=O)Nc2cc(C(F)(F)F)cc(C(F)(F)F)c2)cc1[N+](=O)[O-] | 1%

Row | SMILES | inhibition
21 | CC(=O)N(C)C1CCN(Cc2cccc(-c3ccc(-c4nc5ccc(C(F)(F)F)cc5[nH]4)cc3)c2)C1 (stereo not given) | 3%
22 | CC(C)Oc1cc2c(cc1NS(=O)(=O)c1ccc(-c3ccc(Cl)s3)cc1F)CCN(C)CC2 | -5%
23 | O=S(=O)(Nc1ccc2nccc(N3CCNCC3)c2c1)c1ccc(-c2ccccc2)cc1 | -2%
24 | C=CCN1C(=O)CN(S(=O)(=O)c2ccc(-n3nc(C)cc3C)cc2)C1=S | 1%
25 | COc1ccccc1CCNc1nccc(N[C@@H](Cc2ccccc2)C(=O)NCc2cccs2)n1 | 3%
26 | Cn1cncc1C(=O)NC1CCN(c2ccnc(Nc3ccc(F)cc3)n2)C1 (stereo not given) | -7%
27 | NS(=O)(=O)c1ccc(CNc2ccc3ncc(-c4ccc(OC(F)(F)F)cc4)n3n2)cc1 | -7%
28 | COc1cc(NC(=O)c2sc(-c3ccc(Cl)cc3)cc2NC(=O)N2CCCC2)ccc1OCCN1CCCC1 | 0%
29 | Cn1c(NCc2cc(F)cc3c2OCOC3)nc2cc(Nc3ccnc(Nc4cccc(CS(C)(=O)=O)c4)n3)ccc21 | -1%
30 | O=C(C=NO)Nc1ccccc1[N+](=O)[O-] | -2%
31 | C/C=C/C=C/C1=NCCc2cc(OCCC)ccc21 | -4%
32 | O=C(Nc1ccc(N2CCCN(Cc3cccc(F)c3)CC2)cc1)c1ccccc1 | -4%
33 | N#Cc1ccc(N2CCN(Cc3ccc(-c4ccc(-c5nc6ccccc6[nH]5)s4)cc3)CC2)nc1 | 2%
34 | Clc1ccc(Nc2nc(NCc3ccccc3)nc(N/N=C/c3ccccn3)n2)cc1 | 3%
35 | O=C(Nc1cccc(CN2CCCN(Cc3ccc(O)cc3)CC2)c1)c1cccc(C(F)(F)F)c1 | 3%
36 | COc1ccc(S(=O)(=O)Nc2ccc(C(=O)NCc3ccc(C(F)(F)F)cc3)cc2)cc1N1CCN(CC2CC2)CC1 | 2%
37 | c1cncc(NCc2ccc(-c3cc4ccncc4cc3OC3CCNCC3)s2)c1 | 2%
38 | COc1cccc(NC(=O)NC2CCN(c3ccnc(Nc4cc(OC)c(OC)c(OC)c4)n3)C2)c1 (stereo not given) | -2%
39 | c1csc(-c2nc(N3CCCC3)ncc2-c2ccsc2)n1 | 3%
40 | N#Cc1cccc(NC(=O)c2ccc(S(=O)(=O)NCC3CCCN3CC3CCCCC3)cc2)c1 (stereo not given) | 4%
